Experimental data: PubChem BioAssay (NCATS)
Records with an inconclusive call do not appear. Values without a mark were called inactive. Calls of active or inactive are those of the source. Calls come from the whole dose curve; as a rule, active = well fitted curve in the direction sought with a large enough effect; inconclusive = small, poorly fitted or top-dose-only effect, or another doubt; inactive = no such curve, though single readings can be large; an effect the other way counts as inactive or inconclusive.

Assays:
[1] = Quantitative High-Throughput drug screen in 47 multiple myeloma cell lines against the NCATS MIPE library collection: MMM1_PLB cell viability assay (AID 1918976); note: nearly all actives have a fitted effect of over 35% in size; note: potency is the fitted concentration of half-maximal effect
In short: (§1)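 MIPE 4.0 approved/investigational drugs; 500 cells/well; 48 h 37 °C humidified 5% CO2; CTG luminescence readout; DMSO = 100%, media = 0% viability.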

[2] = Quantitative High-Throughput drug screen in 47 multiple myeloma cell lines against the NCATS MIPE library collection: NCIH929_DSMZ cell viability assay (AID 1918978); note: nearly all actives have a fitted effect of over 35% in size; note: potency is the fitted concentration of half-maximal effect
In short: as §1

[3] = Quantitative High-Throughput drug screen in 47 multiple myeloma cell lines against the NCATS MIPE library collection: OCIMY1_PLB cell viability assay (AID 1918979);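 note: series mostly up to about 46 µM; 100% = DMSO-only wells and 0% = cell-free media-only wells; nearly all actives have a fitted effect of over 35% in size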
In short: as §1

[4] = Quantitative High-Throughput drug screen in 47 multiple myeloma cell lines against the NCATS MIPE library collection: MM1S_ATCC cell viability assay (AID 1918980); note: potency is the fitted concentration of half-maximal effect; nearly all actives have a fitted effect of over 45% in size
In short: as §1

[5] = Quantitative High-Throughput drug screen in 47 multiple myeloma cell lines against the NCATS MIPE library collection: MM1R_ATCC cell viability assay (AID 1918981); note: nearly all actives have a fitted effect of over 35% in size; note: potency is the fitted concentration of half-maximal effect
In short: as §1

[6] = Quantitative High-Throughput drug screen in 47 multiple myeloma cell lines against the NCATS MIPE library collection: LP1_DSMZ cell viability assay (AID 1918982); note: nearly all actives have a fitted effect of over 35% in size; note: potency is the fitted concentration of half-maximal effect
In short: as §1

[7] = Quantitative High-Throughput drug screen in 47 multiple myeloma cell lines against the NCATS MIPE library collection: KMS28PE_JCRB cell viability assay (AID 1918983); note: nearly all actives have a fitted effect of over 35% in size; note: potency is the fitted concentration of half-maximal effect
In short: as §1

[8] = Quantitative High-Throughput drug screen in 47 multiple myeloma cell lines against the NCATS MIPE library collection: OPM1_PLB cell viability assay (AID 1918989); note: nearly all actives have a fitted effect of over 40% in size; note: potency is the fitted concentration of half-maximal effect
In short: as §1

[9] = Quantitative High-Throughput drug screen in 47 multiple myeloma cell lines against the NCATS MIPE library collection: XG6_PLB cell viability assay (AID 1919865); note: nearly all actives have a fitted effect of over 40% in size; note: potency is the fitted concentration of half-maximal effect
In short: as §1

[10] = Quantitative High-Throughput drug screen in 47 multiple myeloma cell lines against the NCATS MIPE library collection: XG1_PLB cell viability assay (AID 1919866); note: nearly all actives have a fitted effect of over 35% in size; note: potency is the fitted concentration of half-maximal effect
In short: as §1

[11] = Quantitative High-Throughput drug screen in 47 multiple myeloma cell lines against the NCATS MIPE library collection: OCIMY7_PLB cell viability assay (AID 1918987); note: nearly all actives have a fitted effect of over 65% in size; note: potency is the fitted concentration of half-maximal effect
In short: as §1

[12] = Quantitative High-Throughput drug screen in 47 multiple myeloma cell lines against the NCATS MIPE library collection: U266_ATCC cell viability assay (AID 1919864)
In short: as §1

[13] = Quantitative High-Throughput drug screen in 47 multiple myeloma cell lines against the NCATS MIPE library collection: VP6_DJ cell viability assay (AID 1919867); note: nearly all actives have a fitted effect of over 40% in size; note: potency is the fitted concentration of half-maximal effect
In short: as §1

[14] = Quantitative High-Throughput drug screen in 47 multiple myeloma cell lines against the NCATS MIPE library collection: UTMC2_PLB cell viability assay (AID 1919868); note: nearly all actives have a fitted effect of over 55% in size; note: potency is the fitted concentration of half-maximal effect
In short: as §1

[15] = Quantitative High-Throughput drug screen in 47 multiple myeloma cell lines against the NCATS MIPE library collection: MOLP8_DSMZ cell viability assay (AID 1918977); note: nearly all actives have a fitted effect of over 45% in size; note: potency is the fitted concentration of half-maximal effect
In short: as §1

[16] = Quantitative High-Throughput drug screen in 47 multiple myeloma cell lines against the NCATS MIPE library collection: SKMM1_PLB cell viability assay (AID 1919863); conditions: SKMM1 myeloma viability, CellTiter-Glo ATP, 48 h; viability: hits give low values; note: nearly all actives have a fitted effect of over 35% in size; note: potency is the fitted concentration of half-maximal effect; for viability: series mostly up to about 46 µM
In short: as §1

[17] = Quantitative High-Throughput drug screen in 47 multiple myeloma cell lines against the NCATS MIPE library collection: KMS34_JCRB cell viability assay (AID 1918985); note: nearly all actives have a fitted effect of over 40% in size
In short: as §1

[18] = Quantitative High-Throughput drug screen in 47 multiple myeloma cell lines against the NCATS MIPE library collection: OCIMY5_PLB cell viability assay (AID 1918988); note: potency is the fitted concentration of half-maximal effect; nearly all actives have a fitted effect of over 65% in size
In short: as §1

Compound | Potency [1] | Potency [2] | Potency [3] | Potency [4] | Potency [5] | Potency [6] | Potency [7] | Potency [8] | Potency [9] | Potency [10] | Potency [11] | Potency [12] | Potency [13] | Potency [14] | Potency [15] | Potency [16] | viability [16] | Potency [17] | Potency [18]
CCOC(=O)c1ncn2c1CN(C)C(=O)c1cc(F)ccc1-2 | 6.62 µM (active) | inactive | inactive | 18.7 µM (active) | 18.7 µM (active) | inactive | inactive | inactive | inactive | inactive |  |  |  |  |  |  |  |  | 
CN1CCC(=C2c3ccccc3C=Cc3ccccc32)CC1 |  | 5.9 µM (active) |  |  | 23.5 µM (active) |  |  | 18.7 µM (active) | 8.33 µM (active) | 13.2 µM (active) | 5.9 µM (active) | 16.6 µM (active) | 16.6 µM (active) | 13.2 µM (active) |  |  |  |  | 
Cc1cnc(C(=O)NCCc2ccc(S(=O)(=O)NC(=O)NC3CCCCC3)cc2)cn1 |  | inactive | inactive |  |  | 20.9 µM (active) |  |  |  | 20.9 µM (active) |  |  |  |  | inactive |  |  |  | 
COc1cc2nc(N3CCN(C(=O)c4ccco4)CC3)nc(N)c2cc1OC |  | 8.33 µM (active) |  |  | 26.4 µM (active) |  | 26.4 µM (active) | 8.33 µM (active) | 7.43 µM (active) | 8.33 µM (active) | 10.5 µM (active) | 18.7 µM (active) | 10.5 µM (active) | 11.8 µM (active) | 20.9 µM (active) | 23.5 µM (active) |  |  | 
Cc1cc(C(C)(C)C)c(O)c(C)c1CC1=NCCN1 |  | inactive | inactive |  | inactive | inactive | inactive | inactive | inactive | inactive |  |  | inactive |  | inactive |  |  |  | 
O=C(CCCN1CCC(O)(c2ccc(Cl)cc2)CC1)c1ccc(F)cc1 |  |  | inactive | 9.35 µM (active) | inactive |  | 16.6 µM (active) |  |  |  |  |  |  |  | inactive |  | 92.3% |  | 
COc1cc2nc(N3CCN(C(=O)C4COc5ccccc5O4)CC3)nc(N)c2cc1OC (stereo not drawn) | 20.9 µM (active) | 23.5 µM (active) |  |  | 20.9 µM (active) | 11.8 µM (active) | 23.5 µM (active) | 18.7 µM (active) | 20.9 µM (active) | 29.6 µM (active) | 18.7 µM (active) |  |  |  | inactive |  | 137% | inactive | 
CC(C)(Oc1ccc(C2CC2(Cl)Cl)cc1)C(=O)O (stereo not drawn) | inactive | inactive | inactive | 9.59 µM (active) | 48.1 µM (active) | inactive | inactive | inactive |  | inactive | inactive |  |  | inactive |  |  | 131% |  | 
CN1CCC(=C2c3ccccc3CC(=O)c3sccc32)CC1 |  | 4.18 µM (active) | inactive |  |  | inactive | inactive | 23.5 µM (active) | 5.9 µM (active) | 8.33 µM (active) |  |  | 9.35 µM (active) | 10.5 µM (active) | inactive |  | 102% |  | 23.5 µM (active)
Cn1c(=O)c2c(ncn2C)n(C)c1=O |  | inactive | inactive |  | inactive | inactive | inactive |  | inactive | inactive |  |  | inactive | inactive |  |  |  | inactive | 
